# Source: the supplement of paper PMC10369915
# Target: SHP2 N-SH2 domain T42A
# Test: log2 enrichment relative to wild-type ITIM peptide; higher = stronger binding
row,Binder,log2 enrichment
1,VFSLDYGELDF [PD-1 ITIM pTyr223 peptide variant V221L],-0.962
2,VFSVDYGELLF [PD-1 ITIM pTyr223 peptide variant D227L],-0.728
3,VFSVDYGELDI [PD-1 ITIM pTyr223 peptide variant F228I],-1.45
4,VFSKDYGELDF [PD-1 ITIM pTyr223 peptide variant V221K],-1
5,VFSVDYGELDW [PD-1 ITIM pTyr223 peptide variant F228W],0.678
6,VFSVIYGELDF [PD-1 ITIM pTyr223 peptide variant D222I],-0.259
7,VFSVDYGELVF [PD-1 ITIM pTyr223 peptide variant D227V],-0.565
8,VFSVDYGELRF [PD-1 ITIM pTyr223 peptide variant D227R],-0.941
9,VFSVDYGEIDF [PD-1 ITIM pTyr223 peptide variant L226I],-0.691
10,VVSVDYGELDF [PD-1 ITIM pTyr223 peptide variant F219V],-0.0583
11,VFSVDYGELDV [PD-1 ITIM pTyr223 peptide variant F228V],-1.42
12,VFSVDYGEHDF [PD-1 ITIM pTyr223 peptide variant L226H],-1.46
13,VFSHDYGELDF [PD-1 ITIM pTyr223 peptide variant V221H],-1.23
14,VFSVDYGELWF [PD-1 ITIM pTyr223 peptide variant D227W],-0.71
15,VFSVHYGELDF [PD-1 ITIM pTyr223 peptide variant D222H],1.68
16,VFSVDYGHLDF [PD-1 ITIM pTyr223 peptide variant E225H],-0.301
17,VRSVDYGELDF [PD-1 ITIM pTyr223 peptide variant F219R],1.24
18,VFSVDYGRLDF [PD-1 ITIM pTyr223 peptide variant E225R],-0.382
19,VFSVDYKELDF [PD-1 ITIM pTyr223 peptide variant G224K],2.48
20,VFSVDYGEKDF [PD-1 ITIM pTyr223 peptide variant L226K],-1.37

row,Binder,log2 enrichment
1,VFSVMYGELDF [PD-1 ITIM pTyr223 peptide variant D222M],0.307
2,VFSVDYGLLDF [PD-1 ITIM pTyr223 peptide variant E225L],-0.496
3,KFSVDYGELDF [PD-1 ITIM pTyr223 peptide variant V218K],0.439
4,VFSVDYGELDL [PD-1 ITIM pTyr223 peptide variant F228L],-1.19
5,MFSVDYGELDF [PD-1 ITIM pTyr223 peptide variant V218M],0.0157
6,VFSVDYGELDY [PD-1 ITIM pTyr223 peptide variant F228Y],-1.37
7,VFSVDYGYLDF [PD-1 ITIM pTyr223 peptide variant E225Y],-0.767
8,VFSVDYGELFF [PD-1 ITIM pTyr223 peptide variant D227F],-0.714
9,VFSVDYGILDF [PD-1 ITIM pTyr223 peptide variant E225I],-0.312
10,VFSYDYGELDF [PD-1 ITIM pTyr223 peptide variant V221Y],0.57
11,VFSVDYGEYDF [PD-1 ITIM pTyr223 peptide variant L226Y],-1.46
12,VFSVVYGELDF [PD-1 ITIM pTyr223 peptide variant D222V],0.135
13,YFSVDYGELDF [PD-1 ITIM pTyr223 peptide variant V218Y],-0.0716
14,VFFVDYGELDF [PD-1 ITIM pTyr223 peptide variant S220F],-0.202
15,IFSVDYGELDF [PD-1 ITIM pTyr223 peptide variant V218I],-0.151
16,VFHVDYGELDF [PD-1 ITIM pTyr223 peptide variant S220H],0.0672
17,VFSVDYGELHF [PD-1 ITIM pTyr223 peptide variant D227H],-0.826
18,VFSVWYGELDF [PD-1 ITIM pTyr223 peptide variant D222W],-0.569
19,VYSVDYGELDF [PD-1 ITIM pTyr223 peptide variant F219Y],0.45
20,VFSIDYGELDF [PD-1 ITIM pTyr223 peptide variant V221I],-0.464

row,Binder,log2 enrichment
1,VFWVDYGELDF [PD-1 ITIM pTyr223 peptide variant S220W],-0.544
2,VFSVRYGELDF [PD-1 ITIM pTyr223 peptide variant D222R],2.89
3,FFSVDYGELDF [PD-1 ITIM pTyr223 peptide variant V218F],-0.37
4,VFMVDYGELDF [PD-1 ITIM pTyr223 peptide variant S220M],-0.0956
5,VFSVDYLELDF [PD-1 ITIM pTyr223 peptide variant G224L],-0.0968
6,VFSVDYMELDF [PD-1 ITIM pTyr223 peptide variant G224M],-0.224
7,VFSVFYGELDF [PD-1 ITIM pTyr223 peptide variant D222F],-0.334
8,VFVVDYGELDF [PD-1 ITIM pTyr223 peptide variant S220V],-0.0553
9,VFSVDYGKLDF [PD-1 ITIM pTyr223 peptide variant E225K],0.303
10,VFSMDYGELDF [PD-1 ITIM pTyr223 peptide variant V221M],-0.943
11,VFSVDYYELDF [PD-1 ITIM pTyr223 peptide variant G224Y],-0.792
12,VFSFDYGELDF [PD-1 ITIM pTyr223 peptide variant V221F],-1.03
13,VFSVDYGELDR [PD-1 ITIM pTyr223 peptide variant F228R],-1.52
14,VFSVYYGELDF [PD-1 ITIM pTyr223 peptide variant D222Y],0.0176
15,VFSVDYGFLDF [PD-1 ITIM pTyr223 peptide variant E225F],-0.82
16,VFSRDYGELDF [PD-1 ITIM pTyr223 peptide variant V221R],-1.04
17,VWSVDYGELDF [PD-1 ITIM pTyr223 peptide variant F219W],-0.244
18,VFSVDYWELDF [PD-1 ITIM pTyr223 peptide variant G224W],-0.623
19,VFSVDYGELDH [PD-1 ITIM pTyr223 peptide variant F228H],-1.32
20,VFRVDYGELDF [PD-1 ITIM pTyr223 peptide variant S220R],1.22
